Measurements published in PubChem BioAssay (NCI).
“And” between values parts separate entries of the source, which are not always exact repeats. Equal values may be shown once. This is part of a sample that, as a whole, favours compounds with a hit. Of some 83,000 tested, about 20% had one in any assay.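 A percent growth of 40 corresponds to 60% growth inhibition; 0 means no net growth; -100 means all cells died. Active threshold: below 10.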 The source made the active and inactive calls.

Assays:
Experiment in all cases: NCI-60 one-dose screen, 48 h (100 = growth as untreated, 0 = no growth, -100 = all killed)
Conditions in all cases: 10 µM unless noted
SK-MEL-2 melanoma = tested on: SK-MEL-2 melanoma
EKVX NSCLC = tested on: EKVX NSCLC
SN12C renal = tested on: SN12C renal
UO-31 renal = tested on: UO-31 renal
TK-10 renal = tested on: TK-10 renal
ACHN renal = tested on: ACHN renal
CAKI-1 renal = tested on: CAKI-1 renal
A498 renal = tested on: A498 renal
CCRF-CEM leukemia = tested on: CCRF-CEM leukemia
SR leukemia = tested on: SR leukemia
RPMI-8226 leukemia = tested on: RPMI-8226 leukemia
OVCAR-8 ovarian = tested on: OVCAR-8 ovarian
OVCAR-5 ovarian = tested on: OVCAR-5 ovarian
OVCAR-4 ovarian = tested on: OVCAR-4 ovarian
SK-OV-3 ovarian = tested on: SK-OV-3 ovarian
IGROV1 ovarian = tested on: IGROV1 ovarian
OVCAR-3 ovarian = tested on: OVCAR-3 ovarian
HS 578T breast = tested on: HS 578T breast
NCI/ADR-RES ovarian = tested on: NCI/ADR-RES ovarian
MOLT-4 leukemia = tested on: MOLT-4 leukemia

Measured: growth

CCCc1cc2cc(-n3nc(CC)c4c3CC(C)(C)CC4=O)cc(NC3CCC(O)CC3)c2c(=O)[nH]1 (stereo not given)
inactive: SK-MEL-2 melanoma 53.1% | EKVX NSCLC 52.4% | UO-31 renal 14.1% | CAKI-1 renal 19.6% | A498 renal 37% | CCRF-CEM leukemia 21.8% | RPMI-8226 leukemia 12.4% | OVCAR-8 ovarian 21.9% | OVCAR-5 ovarian 35.2% | OVCAR-4 ovarian 64.9% | SK-OV-3 ovarian 27.2% | IGROV1 ovarian 25.4% | OVCAR-3 ovarian 46.7% | HS 578T breast 16.1% | NCI/ADR-RES ovarian 39.9%
active: SN12C renal 7.81% | TK-10 renal 0.71% | ACHN renal 8.86% | SR leukemia 0.947%

CC(C)[C@H]1c2[nH]c3ccccc3c2C[C@H]2C(=O)N(CCCCCCC(=O)NO)CC(=O)N12
inactive: SK-MEL-2 melanoma 86.8% | EKVX NSCLC 93% | SN12C renal 90.2% | UO-31 renal 83.2% | TK-10 renal 72% | ACHN renal 98.2% | CAKI-1 renal 86.2% | A498 renal 90% | CCRF-CEM leukemia 27.8% | SR leukemia 33.6% | RPMI-8226 leukemia 58.6% | OVCAR-8 ovarian 60.8% | OVCAR-5 ovarian 81.5% | OVCAR-4 ovarian 99.9% | SK-OV-3 ovarian 95% | IGROV1 ovarian 92.9% | HS 578T breast 74.2% | NCI/ADR-RES ovarian 95.3%

CCOC(=O)c1cccnc1Nc1ccc(NC(=O)Nc2ccc(Cl)c(C(F)(F)F)c2)cc1
inactive: SK-MEL-2 melanoma 37.2% | EKVX NSCLC 40.6% | SN12C renal 51.3% | UO-31 renal 34.1% | TK-10 renal 40.3% | ACHN renal 35.3% | CAKI-1 renal 22.6% | A498 renal 41.3% | CCRF-CEM leukemia 29.5% | MOLT-4 leukemia 24.9% | SR leukemia 54% | RPMI-8226 leukemia 16% | OVCAR-8 ovarian 39.3% | SK-OV-3 ovarian 70.1% | IGROV1 ovarian 29.9% | HS 578T breast 84.5% | NCI/ADR-RES ovarian 35.3%

CN1CC[C@@H]2[C@@]3(C)CC[C@H](O)C(C)(C)[C@@H]3CC[C@@]2(C)[C@]2(C)CC[C@@]3(CO)CCC(C)(C)C[C@@H]3C12 (stereo not given in full)
inactive: SK-MEL-2 melanoma 102% | EKVX NSCLC 100% | SN12C renal 91.9% | UO-31 renal 68.2% | TK-10 renal 117% | ACHN renal 99.8% | CAKI-1 renal 84.1% | A498 renal 97.1% | CCRF-CEM leukemia 76.2% | SR leukemia 30.2% | RPMI-8226 leukemia 74.6% | OVCAR-8 ovarian 97.2% | OVCAR-5 ovarian 91.7% | OVCAR-4 ovarian 96.7% | SK-OV-3 ovarian 108% | IGROV1 ovarian 94.8% | HS 578T breast 79.2% | NCI/ADR-RES ovarian 96.8%

COc1ccc(CC(C)=C(c2ccc(OCCN3CCCC3)cc2)c2ccc(OCCN3CCCC3)cc2)cc1
active: SK-MEL-2 melanoma -91.8% | EKVX NSCLC -90.8% | SN12C renal -82.9% | UO-31 renal -94.9% | TK-10 renal -94.4% | ACHN renal -96% | CAKI-1 renal -89.1% | A498 renal -87.5% | CCRF-CEM leukemia -40.8% | SR leukemia -34% | RPMI-8226 leukemia -21.7% | OVCAR-8 ovarian -81.6% | OVCAR-5 ovarian -91.1% | OVCAR-4 ovarian -86.9% | SK-OV-3 ovarian -88% | IGROV1 ovarian -76.5% | OVCAR-3 ovarian -81% | HS 578T breast -47.3% | NCI/ADR-RES ovarian -80.5%

C#CCOc1ccccc1C(OC(=O)c1ccccc1)C(=O)NC(C)(C)C(C)(C)C (stereo not given)
inactive: SK-MEL-2 melanoma 90.6% | EKVX NSCLC 75.3% | SN12C renal 95.7% | UO-31 renal 62.7% | TK-10 renal 101% | ACHN renal 97.2% | CAKI-1 renal 63.5% | A498 renal 120% | CCRF-CEM leukemia 79.5% | SR leukemia 64.7% | RPMI-8226 leukemia 74% | OVCAR-8 ovarian 89.3% | OVCAR-5 ovarian 102% | OVCAR-4 ovarian 85.9% | SK-OV-3 ovarian 95.8% | IGROV1 ovarian 68.9% | OVCAR-3 ovarian 99.9% | HS 578T breast 91.1% | NCI/ADR-RES ovarian 87%

Cn1ncc2ncc(-c3ccc4ncc(C#N)c(N5CCc6cc(F)c(Cl)cc65)c4c3)cc21
active: UO-31 renal 3.14% | A498 renal 2.55% | IGROV1 ovarian -9.7% | HS 578T breast -1.2%
inactive: SK-MEL-2 melanoma 47.6% | EKVX NSCLC 11.3% | SN12C renal 30.3% | TK-10 renal 63.2% | ACHN renal 17% | CAKI-1 renal 13.6% | CCRF-CEM leukemia 28.4% | SR leukemia 22.3% | RPMI-8226 leukemia 35.8% | OVCAR-8 ovarian 38.8% | OVCAR-5 ovarian 47% | OVCAR-4 ovarian 26.1% | SK-OV-3 ovarian 15% | OVCAR-3 ovarian 29.8% | NCI/ADR-RES ovarian 39.3%

Cn1c(SCC(=O)c2ccc(F)cc2)nc2ccccc2c1=O
inactive: SK-MEL-2 melanoma 105% | EKVX NSCLC 79.6% | SN12C renal 91.4% | UO-31 renal 74.2% | TK-10 renal 120% | ACHN renal 96.4% | CAKI-1 renal 87.7% | A498 renal 99.5% | CCRF-CEM leukemia 90.3% | SR leukemia 93% | RPMI-8226 leukemia 76.5% | OVCAR-8 ovarian 94.5% | OVCAR-4 ovarian 79.1% | SK-OV-3 ovarian 95.7% | IGROV1 ovarian 88.7% | OVCAR-3 ovarian 104% | HS 578T breast 101% | NCI/ADR-RES ovarian 93.6%

C#C[C@]1(O)CC[C@H]2[C@@H]3CC=C4c5sc(N(C)c6ccccc6)nc5CC[C@]4(C)[C@H]3CC[C@@]21C
inactive: SK-MEL-2 melanoma 85.8% | EKVX NSCLC 103% | SN12C renal 91.2% | UO-31 renal 106% | TK-10 renal 137% | ACHN renal 92.1% | CAKI-1 renal 92.3% | A498 renal 88.4% | CCRF-CEM leukemia 44.3% | SR leukemia 43.7% | OVCAR-8 ovarian 82% | SK-OV-3 ovarian 98.7% | IGROV1 ovarian 107% | HS 578T breast 89.8% | NCI/ADR-RES ovarian 82.1%
active: RPMI-8226 leukemia 2.94%

CCOC(=O)c1c(NC(=O)c2cccc(C(F)(F)F)c2)sc2c1CCC(=O)C2
active: UO-31 renal 7.65% | ACHN renal 8.52% | CCRF-CEM leukemia 8.47% | SR leukemia 8.07% | RPMI-8226 leukemia 7.65% | OVCAR-4 ovarian 0.236%
inactive: SK-MEL-2 melanoma 71.9% | EKVX NSCLC 39.4% | SN12C renal 42.9% | TK-10 renal 54.9% | CAKI-1 renal 23.9% | A498 renal 106% | OVCAR-8 ovarian 19.7% | OVCAR-5 ovarian 40.4% | SK-OV-3 ovarian 82.4% | IGROV1 ovarian 18.4% | OVCAR-3 ovarian 25.8% | HS 578T breast 36.5% | NCI/ADR-RES ovarian 12.5%

CC(C)(C)Nc1nc2c(OCCc3ccccc3)cccn2c1-c1ccc([N+](=O)[O-])cc1
inactive: SK-MEL-2 melanoma 60.5% | EKVX NSCLC 41.8% | SN12C renal 75.5% | UO-31 renal 31.6% | TK-10 renal 66.5% | ACHN renal 54.4% | CAKI-1 renal 43.3% | A498 renal 97.7% | CCRF-CEM leukemia 53.7% | SR leukemia 52% | RPMI-8226 leukemia 43.1% | OVCAR-8 ovarian 64% | OVCAR-5 ovarian 67.3% | OVCAR-4 ovarian 42.3% | SK-OV-3 ovarian 76.5% | IGROV1 ovarian 56.9% | OVCAR-3 ovarian 50.6% | HS 578T breast 78.3% | NCI/ADR-RES ovarian 51.6%

O=C(/C=C/C=C/c1csc(Br)n1)NO
inactive: SK-MEL-2 melanoma 109% | EKVX NSCLC 102% | SN12C renal 95.1% | UO-31 renal 71.9% | TK-10 renal 86.6% | ACHN renal 92.6% | CAKI-1 renal 83.9% | A498 renal 92.8% | CCRF-CEM leukemia 43.1% | SR leukemia 60% | RPMI-8226 leukemia 60.7% | OVCAR-8 ovarian 85.7% | OVCAR-5 ovarian 98.2% | OVCAR-4 ovarian 103% | SK-OV-3 ovarian 113% | IGROV1 ovarian 106% | HS 578T breast 98.5% | NCI/ADR-RES ovarian 74.6%

Clc1cccc(/C=N/Nc2nc(N/N=C/c3cccc(Cl)c3)nc(N3CCOCC3)n2)c1
inactive: EKVX NSCLC 72.2% | SN12C renal 59.9% | UO-31 renal 26.8% | TK-10 renal 100% | ACHN renal 25.8% | CAKI-1 renal 37.6% | CCRF-CEM leukemia 24.8% | RPMI-8226 leukemia 38.8% | OVCAR-8 ovarian 49.5% | OVCAR-5 ovarian 95.5% | OVCAR-4 ovarian 66.4% | SK-OV-3 ovarian 130% | IGROV1 ovarian 50.7% | OVCAR-3 ovarian 56.3% | HS 578T breast 67.5% | NCI/ADR-RES ovarian 61.8%
active: SK-MEL-2 melanoma -1.89% | A498 renal 4.3% | SR leukemia 7.7%

Cc1ccc2c(n1)C(=O)C(Cl)=C(Nc1ccccc1C(=O)OC(C)(C)C)C2=O
active: UO-31 renal -62.7% | TK-10 renal -84.6% | ACHN renal -73.6% | CAKI-1 renal -92.4% | CCRF-CEM leukemia -27.1% | SR leukemia -30.8% | RPMI-8226 leukemia -31.8% | OVCAR-4 ovarian -45.3% | OVCAR-3 ovarian -63.6%
inactive: SK-MEL-2 melanoma 93.6% | EKVX NSCLC 28% | SN12C renal 52.6% | A498 renal 92.3% | OVCAR-8 ovarian 66.8% | OVCAR-5 ovarian 139% | SK-OV-3 ovarian 105% | IGROV1 ovarian 59.6% | HS 578T breast 84.1% | NCI/ADR-RES ovarian 64.2%

CCCCCCCCCC(=O)NC(C)(C)C(=O)N1CCC[C@H]1C(=O)N[C@@H](CC(C)C)C(=O)N[C@@](C)(CC)C(=O)N[C@@H](CCC(N)=O)C(=O)N[C@H](CCC(N)=O)C(=O)NC(C)(C)C(=O)NC(C)(C)C(=O)N[C@@H](CCC(N)=O)C(=O)N[C@H](CC(C)C)C(=O)N[C@H](CO)CC(C)C
-70.9% (active) and 14.9% (inactive): TK-10 renal
-20.8% (active) and 50.4% (inactive): OVCAR-4 ovarian
-94% (active) and 26.4% (inactive): UO-31 renal
-85.3% (active) and 18.4% (inactive): ACHN renal
active: SK-MEL-2 melanoma -86.8% and -74.3% | EKVX NSCLC -87.8% and -64.6% | SN12C renal -86.4% and -84.1% | CAKI-1 renal -67.5% and 5.79% | A498 renal -91.3% and -31.5% | CCRF-CEM leukemia -72% and -39.7% | SR leukemia -77.5% and 1.34% | RPMI-8226 leukemia -67.5% and -26% | OVCAR-8 ovarian -86.4% and -49.5% | IGROV1 ovarian -87% and 5.72% | OVCAR-3 ovarian -23.8% | HS 578T breast -71.3% and -59% | NCI/ADR-RES ovarian -83% and 0.971%
-70.9% (active) and 19.4% (inactive): SK-OV-3 ovarian
